# In the library only some 9.2% were active in any assay of this set; here they are far more common.
# FLuc counter: inhibits or activates purified firefly luciferase, miR-21 counter-screen; P08659; Potency, µM (top dose mostly 57.5 µM), actives largely listed as inhibitors; AID 588342; purified FLuc, Km substrates, luminescence inhibition; actives 6.9% (n = 360,000); note: nearly all actives have a fitted effect of over 55% in size
# Target sequence (P08659 whole entry, looked up): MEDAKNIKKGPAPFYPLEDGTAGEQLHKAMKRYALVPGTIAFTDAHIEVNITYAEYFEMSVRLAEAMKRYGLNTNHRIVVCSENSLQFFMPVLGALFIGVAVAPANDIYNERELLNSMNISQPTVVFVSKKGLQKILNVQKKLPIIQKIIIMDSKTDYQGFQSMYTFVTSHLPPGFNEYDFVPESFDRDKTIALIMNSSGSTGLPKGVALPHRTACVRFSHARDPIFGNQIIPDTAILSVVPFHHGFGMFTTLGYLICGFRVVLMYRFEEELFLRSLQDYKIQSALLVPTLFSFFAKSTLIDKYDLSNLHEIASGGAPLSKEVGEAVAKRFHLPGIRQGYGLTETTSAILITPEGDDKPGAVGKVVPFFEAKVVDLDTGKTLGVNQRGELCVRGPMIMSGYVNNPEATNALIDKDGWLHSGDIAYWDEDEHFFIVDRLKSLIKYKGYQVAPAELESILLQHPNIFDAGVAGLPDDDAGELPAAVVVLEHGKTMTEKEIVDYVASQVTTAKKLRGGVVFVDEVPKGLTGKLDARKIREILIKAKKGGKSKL
#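 Purified P. pyralis luciferase (10nM final) with 10uM D-luciferin and 10uM ATP (Km levels) in 50mM Tris acetate pH 7.5, 10mM Mg acetate, 0.01% Tween-20, 0.05% BSA; qHTS 6-point titration, ~60 µM downward; luminescence read.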
# ELG1 repair inh: blocks ELG1-dependent DNA repair in HEK293T cells. HEK293T ELG1-luciferase reporter, luminescence, 16 h; DNA damage induced by 5-fluorouridine. Potency, µM (doses to about 46.1 µM), actives largely listed as inhibitors. actives 2.3% (n = 330,000). AID 504467; note: nearly all actives have a fitted effect of over 55% in size
#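 Step one: seed 2,000 cells per well. Step two: pin-transfer compound or DMSO alongside 5-fluorouridine. Step three: incubate 16 hr, 37 °C, 5% CO2. Step four: add ONE-Glo, wait 30 min, read luminescence.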
# Rab9 promoter act: activates the Rab9 promoter. Huh7 Rab9 promoter-luciferase reporter, luminescence, 24 h. Potency, µM (series often up to 9.22 µM), usual class: activators. actives 2.8% (n = 320,000). AID 485297; note: nearly all actives have a fitted effect of over 60% in size
#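 Measured in stably transfected Huh7 cells bearing a Rab9 promoter–luciferase construct: 24 h compound treatment at 37 °C, followed by luminescence detection.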
# NPC1 prom act: NPC1 promoter activation; Potency, µM (doses to about 9.22 µM), most hits filed as activators; Huh7 NPC1 promoter luciferase reporter, 24 h; actives 2.4% (n = 320,000); note: nearly all actives have a fitted effect of over 60% in size
#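 Stable NPC1-promoter luciferase Huh7 line; cpd (DMSO) 24 h, 37 °C, 5% CO2; Amplite luciferase reagent 10 min RT; luminescence readout. qHTS format.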
# ELG1 genotox: induces genotoxicity in HEK293T cells with luciferase-tagged ELG1; HEK293T ELG1-luciferase reporter, luminescence, 16 h; Potency, µM (titrated, usually from 46 µM), usual class: activators; actives 1.3% (n = 330,000); AID 504466; note: nearly all actives have a fitted effect of over 60% in size
#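 HEK293T cells expressing luciferase-tagged ELG1 were exposed to compound or DMSO vehicle for 16 hr at 37 °C and 5% CO2. Luciferase activity was then measured with ONE-Glo after 30 min at room temperature.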
# SMN2 splice enh: SMN2 splice variant enhancement; Potency, µM (top dose mostly 46.1 µM), hits mostly activators; actives 2.8% (n = 210,000); HEK293 SMN2-luciferase splicing reporter, luminescence, 30-36 h; note: nearly all actives have a fitted effect of over 55% in size
#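 qHTS luciferase splicing reporter: luminescence rises when SMN2 exon 7 is included in transfected HEK293 cells. Compound exposure lasted 30-36 h at 37C, with 4.5 mM final sodium butyrate as control, followed by a ONE-Glo read.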
# Hits are given with their value; . = inactive; ? = inconclusive; / = no result given; [ ] = another dose, or the depositor's remark. Calls come from the whole dose curve; as a rule, active = well fitted curve in the direction sought with a large enough effect; inconclusive = small, poorly fitted or top-dose-only effect, or another doubt; inactive = no such curve, though single readings can be large; an effect the other way counts as inactive or inconclusive.
SMILES,FLuc counter,ELG1 repair inh,Rab9 promoter act,NPC1 prom act,ELG1 genotox,SMN2 splice enh
CCC(Sc1nc2nccnc2c(=O)n1Cc1ccc(C)cc1)C(=O)NC1CCCCC1 (stereo not drawn),.,/,/,/,/,/
O=C(N/N=C/c1ccco1)c1cc(-c2ccc3ccccc3c2)n[nH]1,19µM,.,.,.,.,.
CCC(=O)N1CCc2cc(CNC(=O)c3ccccc3C)ccc21,.,/,/,/,/,/
N#C/C(=C\c1ccccn1)c1nc2ccccc2s1,3.4µM,?,?,.,?,.
O=S(=O)(Nc1cccc2ccccc12)c1cccs1,.,.,.,.,.,/
CCOC(=O)CN(C(=O)CN1CCC(n2nnc3cc(C)ccc32)CC1)c1ccccc1,.,?,.,.,.,.
CCN(C(=O)CCS(=O)(=O)c1cc2c(cc1Cl)NC(=O)CO2)c1ccccc1,.,.,.,.,.,/
O=C(NCSc1ccccc1)c1ccccc1,11µM,?,1.4µM,2.5µM,?,/
Cc1ccnc(SCc2cc(=O)c(OC(=O)c3ccc(Cl)c([N+](=O)[O-])c3)co2)n1,.,21µM,.,.,.,.
Cc1ccc(OCCCN2C(=O)C(=O)c3cccc(C)c32)cc1,23.9µM,.,.,.,.,.
COc1cc(CCC(=O)OCC(=O)N(CC(C)C)C2CCS(=O)(=O)C2)cc(OC)c1OC (stereo not drawn),.,.,.,.,.,/
COC(=O)c1cn(-c2ccccc2)nc1-c1ccc(OC)c(OC)c1,21µM,?,.,.,.,/
COc1ccc(-c2nnc3n2N(C(C)=O)C(c2ccc(Cl)c(Cl)c2)=C(C(C)=O)S3)cc1,.,/,/,/,/,/
O=C(/C=C/c1cccc2ccccc12)c1ccncc1,9.53µM,.,.,.,.,.
COc1ccc(Br)cc1C(=O)NC(=S)Nc1ccc(CN2CCOCC2)cc1,.,?,.,.,.,/
COc1ccc(C2=C(C=Nc3c(C)n(C)n(-c4ccccc4)c3=O)C(c3ccccc3C)c3ccccc3O2)cc1OC (stereo not drawn),.,2.9µM,.,.,.,.
Cc1cc(NS(=O)(=O)c2ccc(NC(=O)/C=C/c3ccccc3)cc2)no1,?,.,.,.,.,/
COCC(C)NC(=O)CCc1nnc(C2(c3ccc(Cl)cc3)CCC2)o1 (stereo not drawn),24µM,?,?,.,?,/
Cc1ccc(NC(=O)c2ccc([N+](=O)[O-])cc2)cc1S(=O)(=O)N(C)C,?,18.3µM,?,?,.,.
CCC(NC(=O)CCc1nnc(-c2cc(C)on2)o1)C12CC3CC(CC(C3)C1)C2 (stereo not drawn),.,.,.,.,.,/
CCCc1cc(C(=O)N(C2CCCCC2)C2CCCCC2)no1,.,.,.,.,.,.
O=C(NNS(=O)(=O)c1ccc2ccccc2c1)c1cccs1,.,.,.,.,.,.
O=C(NC1CCCC1)c1cnn2c(C(F)(F)F)cc(-c3ccc4c(c3)OCO4)nc12,.,4.1µM,.,.,.,.
Cc1n[nH]c(=S)n1/N=C/c1ccc(OCc2ccc(Cl)cc2)cc1,19µM,?,.,.,.,.
CCCc1nn(-c2ccccc2)c2c1C(c1cccs1)C(C#N)=C(N)O2 (stereo not drawn),.,?,.,.,.,.
SMILES,FLuc counter,ELG1 repair inh,Rab9 promoter act,NPC1 prom act,ELG1 genotox,SMN2 splice enh
COC(=O)c1cc(NC(=O)Nc2ccccc2)ccc1Cl,15µM,?,.,.,.,?
Cc1ccc(CNC(=O)CSc2n[nH]c(-c3ccc(F)cc3)n2)cc1,.,/,/,/,/,/
Cc1ccc(S(=O)(=O)Nc2nc(C)c(C(=O)Nc3ccccc3)s2)cc1,.,.,.,.,.,?
O=C(Nc1ccc(Oc2cccc(C(F)(F)F)c2)nc1)c1ccco1,.,10.3µM,.,.,.,/
COC(=O)c1[nH]c2cc(C)ccc2c1NC(=O)CN1CCCc2ccccc21,23.9µM,?,?,?,.,.
Cc1cc(C)cc(C(=O)NC(=S)Nc2ccc(Cc3ccncc3)cc2)c1,.,?,.,.,.,.

# Compound activity (PubChem)
